Experimental data as given in PubChem BioAssay (NCATS).
Results filed as inconclusive are left out. Where a call stands in place of a potency, no number is given. A number with no mark means an inactive call. Active and inactive are the calls of the source. Calls come from the whole dose curve; as a rule, active = well fitted inhibition curve with a large enough effect; inconclusive = small, poorly fitted or top-dose-only effect; inactive = flat fitted curve, though single readings scatter.

Experiment: P-glycoprotein substrates identified in KB-8-5-11 adenocarcinoma cell line, qHTS therapeutic library screen (AID 1346987); note: nearly all actives have a fitted effect of over 65% in size
Conditions: KB-8-5-11 (P-gp overexpressing) viability, CellTiter-Glo, 72 h; series mostly up to 44.5 µM
In short: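 KB-8-5-11: colchicine-selected sub-line of KB-3-1 over-expressing P-gp; assay medium lacked colchicine. 72 h drug exposure at 37 degree C, CellTiter-Glo.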
Potency is the fitted concentration of half-maximal effect.

Which Potency does the source give for `CC(C)(C)Nc1nc2cc(Cl)c(Cl)cc2nc1S(C)(=O)=O` here?
The Potency was 14.6 µM (active).

Which Potency does the source give for `Cc1cnc(Nc2ccc(F)cc2Cl)nc1-c1c[nH]c(C(=O)NC(CO)c2cccc(Cl)c2)c1` (stereo not given) here?
The Potency was 3.66 µM (active).

For `CC(c1ncncc1F)C(O)(Cn1cncn1)c1ccc(F)cc1F` (stereo not given), which Potency is on record?
The Potency was “inactive”.

Which Potency does the source give for `O=C(O)c1cc2cccc([N+](=O)[O-])c2[nH]1` here?
The Potency was “inactive”.

With `C=C1C[C@]23C[C@H]1CC[C@H]2[C@]1(C)CCC[C@@](C)(C(=O)O)[C@H]1[C@@H]3C(=O)O` as the compound, how does the Potency read?
Its Potency is “inactive”.

Which Potency does the source give for `C/C1=C\[C@H]2OC(=O)[C@@H](C)[C@@H]2CC/C(C(=O)O)=C/CC1` here?
Its Potency is “inactive”.

Which Potency does the source give for `c1cc(OCCCN2CCCCC2)ccc1CN1CCCCC1` here?
The Potency was “inactive”.

Which Potency does the source give for `CC(C)(O)CC(CO)NC(=O)CC(O)CC(=O)Cc1ccccc1` (stereo not given) here?
Its Potency is “inactive”.

With `NC[C@@](O)(c1ccc(Cl)cc1)c1ccc(-c2cn[nH]c2)cc1` as the compound, how does the Potency read?
Its Potency is 9.2 µM (active).

Which outcome does the source give for `C[C@@H]1O[C@@H](O[C@@H]2[C@@H](O[C@@H]3O[C@@H](C)[C@H](O[C@@H]4OC[C@H](O)[C@H](O[C@@H]5OC[C@@H](O)[C@H](O)[C@H]5O)[C@H]4O)[C@@H](O[C@@H]4OC[C@](O)(CO)[C@H]4O)[C@H]3O)[C@H](OC(=O)[C@]34CCC(C)(C)C[C@H]3C3=CCC5[C@@]6(C)C[C@H](O)[C@H](O[C@@H]7O[C@H](CO[C@@H]8OC[C@H](O)[C@H](O)[C@H]8O)[C@@H](O)[C@H](O)[C@H]7O)C(C)(C)C6CC[C@@]5(C)[C@]3(C)C[C@H]4O)OC[C@H]2O)[C@H](O)[C@H](O)[C@H]1O` (stereo not given in full) here?
The outcome was “inactive [at 9.29 µM]”.

With `C=C1C(O)C(O)C2(CC3C(C)=CCC4C(C)(CO)CCCC34C)OC2C1O` (stereo not given) as the compound, how does the Potency read?
The Potency was “inactive”.

For `C/C(=C/CO)CC[C@@H]1[C@@](C)(O)CCC2C(C)(C)CCC[C@]21C` (stereo not given in full), which Potency is on record?
Its Potency is “inactive”.

For `COc1ccc(C(=O)Nc2ncc(-c3ccc(C(=O)O)cc3)s2)cc1`, which Potency is on record?
Its Potency is 2.91 µM (active).

With `C[C@@]1(O)[C@H](O)[C@@H](CO)O[C@H]1n1ccc(N)nc1=O` as the compound, how does the Potency read?
The Potency was “inactive”.

For `Cn1nnc(-c2ccc(-c3ccc(N4C[C@H](CO)OC4=O)cc3F)cn2)n1`, which Potency is on record?
The Potency was “inactive”.

For `CC1OC2OC(=O)C3(C)CC4=C(CO)C5=C(CC(=O)C4(C)C(C1=O)C23)C(C)(C)OC(=O)C5` (stereo not given), which Potency is on record?
Its Potency is “inactive”.

For `CC1CCC2C(C(=O)O)=COC(O[C@@H]3O[C@H](CO)[C@@H](O)[C@H](O)[C@H]3O)C12` (stereo not given in full), which Potency is on record?
Its Potency is “inactive”.

Which Potency does the source give for `COC(=O)C1=CO[C@@H](O)C2C(CO)=CCC12` (stereo not given in full) here?
The Potency was “inactive”.

With `COc1ccc(CCC(=O)c2c(O)cc(O)cc2O[C@@H]2O[C@H](CO)[C@@H](O)[C@H](O)[C@H]2O)cc1` as the compound, how does the Potency read?
The Potency was “inactive”.

For `O=C(O)Cc1ccc2oc(-c3ccc(NC(=O)/C=C/c4ccc(Br)cc4)c(F)c3)nc2c1`, which Potency is on record?
Its Potency is “inactive”.

With `CC1(C)CC2=C3C=CC4C5(C)CCC(O)C(C)(C)C5CCC4(C)C3(C)CCC2(C)C(O)C1` (stereo not given) as the compound, how does the Potency read?
The Potency was “inactive”.

With `O=C(NCc1ccc(S(=O)(=O)c2cc(F)cc(F)c2)cc1)c1ccc2nccn2c1` as the compound, how does the Potency read?
Its Potency is 0.0184 µM (active).

With `CN(C)C1CCN(C(=O)c2ccc(NC(=O)Nc3ccc(-c4nc(N5CCOCC5)nc(N5CCOCC5)n4)cc3)cc2)CC1` as the compound, how does the Potency read?
Its Potency is “inactive”.

For `CC(C)[N+]1(C)C2CCC1CC(OC(=O)C(CO)c1ccccc1)C2` (stereo not given), which Potency is on record?
Its Potency is “inactive”.

Which Potency does the source give for `CO[C@H]1C[C@@H]2CC[C@@H](C)[C@@](O)(O2)C(=O)C(=O)N2CCCC[C@H]2C(=O)O[C@H]([C@H](C)C[C@@H]2CC[C@@H](OP(C)(C)=O)[C@H](OC)C2)CC(=O)[C@H](C)/C=C(\C)[C@@H](O)[C@@H](OC)C(=O)[C@H](C)C[C@H](C)/C=C/C=C/C=C/1C` here?
The Potency was “inactive”.

Which activity change, negative = cytotoxicity does the source give for `CC(C)=CCC[C@](C)(O[C@@H]1O[C@H](CO)[C@@H](O)[C@H](O)[C@H]1O)[C@H]1CC[C@]2(C)[C@@H]1[C@H](O)CC1[C@@]3(C)CC[C@H](O)C(C)(C)C3[C@@H](O[C@@H]3O[C@H](CO)[C@@H](O)[C@H](O)[C@H]3O[C@@H]3OC[C@@H](O)[C@H](O)[C@H]3O)C[C@]12C` (stereo not given in full) here?
Its activity change, negative = cytotoxicity is -2.05% [at 9.29 µM].

Which Potency does the source give for `CC(C)c1cc2c(c(O)c1O)[C@@]13CCCC(C)(C)[C@@H]1[C@H](OC3=O)C2=O` here?
Its Potency is “inactive”.

With `N[C@H]1Cc2ccccc2N(O)C1=O` as the compound, how does the Potency read?
The Potency was “inactive”.

Which Potency does the source give for `CC1=CC(=O)CC2C1(O)CCC(C)C21CC(c2ccoc2)OC1=O` (stereo not given) here?
Its Potency is “inactive”.

For `CC1(C)CC[C@]2(C(=O)O[C@@H]3O[C@H](CO)[C@@H](O)[C@H](O)[C@H]3O)CC[C@]3(C)C(=CCC4[C@@]5(C)CC[C@H](O[C@@H]6O[C@H](C(=O)O)[C@@H](O)[C@H](O)[C@H]6O)[C@@](C)(CO)C5CC[C@]43C)C2C1` (stereo not given in full), which activity change, negative = cytotoxicity is on record?
Its activity change, negative = cytotoxicity is -4.65% [at 9.29 µM].
